Sampled rows, rich in hits. Any-hit rate of the full collection: about 11%.
RORg inh = inhibitors of mouse ROR gamma transcriptional activity. 310,000 compounds, 5.4% hits. Drosophila S2 Gal4-RORgamma UAS-luciferase reporter, 20 h. Potency, µM (highest dose often 53.6 µM), inactives show at the top dose activity change, negative = inhibition, hits mostly inhibitors. P51450; also: potency is read from the fitted curve at half-maximal effect; % is scaled to controls: 0 for no effect and ±100 for the full control effect; nearly all actives have a fitted effect of over 60% in size
Target sequence (P51450 whole entry, looked up, the tested form may be a part): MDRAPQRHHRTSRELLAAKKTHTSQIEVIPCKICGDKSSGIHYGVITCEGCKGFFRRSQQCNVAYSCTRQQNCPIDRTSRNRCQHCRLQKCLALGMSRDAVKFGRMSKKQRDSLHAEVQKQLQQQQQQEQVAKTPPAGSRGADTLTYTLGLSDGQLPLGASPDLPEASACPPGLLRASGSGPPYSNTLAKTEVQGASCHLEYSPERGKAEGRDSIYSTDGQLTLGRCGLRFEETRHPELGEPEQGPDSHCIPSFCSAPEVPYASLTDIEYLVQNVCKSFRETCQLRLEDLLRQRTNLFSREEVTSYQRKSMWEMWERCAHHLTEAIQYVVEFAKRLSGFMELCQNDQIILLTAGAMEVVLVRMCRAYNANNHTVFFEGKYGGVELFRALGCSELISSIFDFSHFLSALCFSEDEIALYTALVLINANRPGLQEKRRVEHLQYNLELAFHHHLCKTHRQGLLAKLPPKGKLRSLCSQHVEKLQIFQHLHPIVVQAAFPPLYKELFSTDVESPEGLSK
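Read-out: Photinus luciferase luminescence; inhibitors lower reporter signal. Insect Schneider cells with Gal4-ROR gamma fusion under metallothionein promoter, UAS reporter; 700 uM final copper sulfate induction, 20 hr, ambient temperature.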
IL1B secr inh = inhibitors of inflammasome signaling (IL-1 beta secretion); AID 743279; activity change, % at 57.5 µM; THP-1 LPS/ATP IL-1B secretion, AlphaLISA, 16 h; active compounds read low; 360,000 compounds, 4.7% hits; in the data active = activity change below about -50%; inconclusive = mostly about -30% to -49%; also: % is scaled to controls: 0 for no effect and ±100 for the full control effect
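THP-1 cells pretreated 1 hr with compounds (up to 57.5 uM final), then stimulated with LPS (250 ng/mL final) plus ATP (1.25 mM final); secreted IL-1B measured by AlphaLISA after 16 hr, decreased signal indicating inhibition.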
Gal4-VP16 FLuc = Gal4-VP16 reporter inhibition counter-screen; 310,000 compounds, 3.5% hits; Potency, µM (highest dose often 53.6 µM), for inactives: top-dose activity, negative = inhibition, hits mostly inhibitors; AID 2546; Drosophila S2 Gal4-VP16 UAS-luciferase, luminescence, 20 h;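 also: Gal4-VP16 expression switched on by copper sulfate through the metallothionein promoter; potency is read from the fitted curve at half-maximal effect; % is scaled to controls: 0 for no effect and ±100 for the full control effect; nearly all actives have a fitted effect of over 50% in size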
MCF10A rereplic = DNA re-replication induction in MCF 10a cells | Potency, µM (series often up to 46.1 µM), for inactives: at the highest dose activity, positive = re-replication, actives largely listed as activators | 350,000 compounds, 2.9% hits | MCF 10A DNA re-replication, Hoechst nuclear intensity, 48 h; also: potency is read from the fitted curve at half-maximal effect; % of control where 0% means no effect; nearly all actives have a fitted effect of over 50% in size
SW480 rerep = DNA re-replication induction in SW480 cells; SW480 DNA re-replication, Hoechst DNA content imaging, 48 h; Potency, µM (doses to about 46.1 µM), for the others: at the top dose re-replication activation, most hits filed as activators; 340,000 compounds, 1.8% hits; also: potency is read from the fitted curve at half-maximal effect; % of control where 0% means no effect; nearly all actives have a fitted effect of over 55% in size
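Image-based read-out: total Hoechst fluorescence of nuclei (405 nm excitation, 500-530 nm emission), with hits raising the fraction of high-intensity nuclei. SW480 colon cells incubated 48 hr with compounds at 37 C.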
The depositor's hits bear a star; ? = inconclusive; nt = no result given; [ ] = dose if it differs, or a comment. Unless noted, calls follow the shape of the dose curve; as a rule, active = well fitted curve in the direction sought with a large enough effect; inconclusive = small, poorly fitted or top-dose-only effect, or another doubt; inactive = no such curve, though single readings can be large; an effect the other way counts as inactive or inconclusive.

SMILES	RORg inh	IL1B secr inh	Gal4-VP16 FLuc	MCF10A rereplic	SW480 rerep
Oc1ccc(-c2n[nH]c(=S)n2Cc2ccco2)cc1	-44.3%	0.0	-0.8%	-5.2%	-6.7%
COc1cc(OC)cc(C(=O)NC(=S)Nc2ccc(N3CCCC3)cc2)c1	3.16µM*	0.0	?	22.8%	nt
Cc1nc(Nc2nc(CSc3nc4ccccc4[nH]3)cc(=O)[nH]2)nc2ccccc12	?	-86.9*	?	11.6µM*	?
CC(C)c1nnc(NC(=O)CCc2ccccc2)s1	-2.9%	-1.8	1.1%	3.7%	-4.0%
O=C(N/N=C/c1ccccc1O)c1cc[n+]([O-])cc1	?	42.3	-10.6%	?	25.9µM*
CCN(CC)S(=O)(=O)c1cccc(C(=O)N/N=C(\C)c2cccs2)c1	3.55µM*	-13.5	?	-28.0%	-19.3%[1.84 µM]
Cc1ccsc1C(=O)C1CCCN(Cc2cccn2-c2ccc(Cl)cn2)C1 (stereo not given)	9.5%	-76.4*	-8.6%	?	18.4µM*
CC(=O)Nc1scc(C)c1-c1nc2ccccc2s1	1.12µM*	nt	8.91µM*	20.6µM*	191.3%
CSc1nc2ccc3nc(NC(=O)c4ccc(C)cc4)sc3c2s1	-15.5%	-12.5	-6.1%	-6.7%	-3.1%
Cc1ccnc(NC(=O)c2cccc(OC(F)F)c2)n1	12.1%	-13.1	-15.4%	4.6%	-8.8%
COc1ccc([C@H]2CC(=O)C[C@@H](CCn3cc(-c4nccn4C)nn3)O2)cc1	nt	-4.4	nt	nt	nt
O=C(O)c1ccccc1NS(=O)(=O)c1ccc2ccccc2c1	-21.2%	29.8	-7.0%	-17.9%	-0.5%
NC(Cc1ccc(Cl)cc1)c1csc(NC(=O)NCCc2ccccc2)n1 (stereo not given)	nt	-7.6	nt	nt	nt
COc1cccc(CNC2CCCCCCC2)c1OC	0.9%	-13.3	-4.9%	0.6%	-7.0%
Cc1ccc(N(C)S(=O)(=O)c2cccc(C(=O)Nc3nnc(C4CC4)s3)c2)cc1	11.2µM*	-5.4	-7.6%	?	19.1%[1.84 µM]
NC(=O)c1c(-c2ccc(Cl)cc2Cl)csc1NC(=O)Cc1ccccc1	?	-2.8	7.08µM*	23.1µM*	-14.9%
COc1ccc(-c2nc3cnc(N(C)C)nc3n(C[C@H]3CCCO3)c2=O)cc1	-15.8%	nt	0.5%	nt	nt
O=C(NCCCN1CCOCC1)c1ccccc1N1C(=O)[C@@H]2Cc3c([nH]c4ccccc34)C(c3cccc(Cl)c3)N2C1=O (stereo not given in full)	24.1%	39.0	-21.7%	-3.4%	?
CC1=CC(=O)C2=C(C)C[C@@H]3OC(=O)[C@@H](C)[C@H]3C=C12	-18.2%	nt	1.4%	nt	nt
Cc1ccc(COc2ccc(/C=N/NC(=O)c3nnn(-c4nonc4N)c3COc3ccc(F)cc3)cc2)cc1	?	23.6	2.4%	0.9%	18.0%
Cc1ccc(OC(C)C(=O)Nc2ccccc2C(=O)N2CCN(C)CC2)cc1 (stereo not given)	nt	-11.8	nt	9.4%	0.3%
CCOC(=O)CC(=O)Nc1ccc(Br)cc1C(=O)O	1.58µM*	18.2	-19.0%	6.3%	-2.7%
N#C/C(=C(/O)COC(=O)CCC1CCCCC1)c1nc2ccccc2[nH]1	11.2µM*	-85.1*	10µM*	?	?
C=CCC[C@H](Cc1ccc(F)cc1)C(=O)OC[C@@H](NC(=O)[C@@H](CC=C)CC(=O)N(CCO)Cc1ccccc1)C(C)(C)C	nt	?	nt	?	6.5%
Cc1nc(-c2ccccc2)cn(O)c1=O	6.31µM*	-2.6	-72.0%	2.0%	1.5%
SMILES	RORg inh	IL1B secr inh	Gal4-VP16 FLuc	MCF10A rereplic	SW480 rerep
O=C(Nc1ccc(Oc2cccnc2)cc1)c1ccc([N+](=O)[O-])cc1	2.2%	?	-0.9%	16.3%	-5.5%
CCCCC(=O)N(C)c1c(CC)nc2c(OCC3CCCCC3)cccn12	nt	-22.2	nt	nt	nt
COc1cc(/C=N/NC(=O)c2cc(-c3c(C)nn(-c4ccccc4)c3C)n[nH]2)ccc1O	?	-29.2	-3.7%	20.7%	?
Cc1cc(NC(=S)Nc2cccc3ccccc23)n[nH]1	2.82µM*	31.0	5.01µM*	4.5%	2.4%
Cc1cc2oc(=O)cc(CN(C)Cc3ccccc3)c2cc1C(C)C	13.0%	-11.8	2.2%	14.6µM*	?
c1ccc(COc2ccccc2CNC2CCCC2)cc1	?	-70.4*	-12.6%	-0.2%	-0.3%
CCc1nnc(NC(=O)CCS(=O)(=O)c2ccc(C)cc2)s1	nt	-76.4*	nt	129.6%	1.4%
CCOC1=C2[C@@H](CN(S(=O)(=O)c3ccc(C)cc3)[C@H]2c2cccc3ccccc23)[C@H]2C(=O)NC(=O)[C@H]2C1	nt	2.3	nt	nt	nt
CC(=O)Nc1ccc(/C=N/NC(=S)NC(C)C)cc1	15.8µM*	14.5	-17.1%	2.9%	-4.4%
Cc1cccc(N/C=C/C(=O)c2ccc(Cl)cc2)c1	3.16µM*	22.5	?	10.4%	1.9%
O=C(NC(=S)Nc1cccc(F)c1)c1cccc([N+](=O)[O-])c1	1.58µM*	-3.5	6.31µM*	3.0%	-6.6%
NCCCCCc1cnc[nH]1	4.2%	nt	-4.3%	nt	nt
COc1ccc(C#CC2C=CC(Oc3cc(C)cc(C)c3)C(CO)O2)cc1 (stereo not given)	2.7%[10 µM]	nt	-3.8%[10 µM]	nt	nt
CNc1nnc(-c2ccc(N(C)C)cc2)s1	?	-9.7	8.91µM*	0.0%	-3.4%
CCc1noc(C)c1C(=O)OCC(=O)NCc1ccccc1OC	nt	11.1	nt	1.3%	-5.4%
Cc1ccc(CNC(=O)C2CC(c3ccccc3F)=NO2)cc1 (stereo not given)	14.1%	60.5	17.0%	3.26µM*	?
O=C(NCc1ccccc1Cl)[C@H]1CCCN1C(=O)[C@H]1CCCN1C(=O)c1cccs1	nt	-8.1	nt	nt	nt
CC(=O)Nc1nc(-c2ccc3c(c2)OCO3)cs1	36.9%	-52.6*	8.4%	2.4%	-0.7%
CCOC(=O)Cc1csc(NC(=S)NC(=O)c2ccccc2)n1	?	19.6	-93.6%	2.3%	-2.4%
COc1ccc(Nc2nc(N)c([N+](=O)[O-])c(NCCO)n2)cc1	32.8%	nt	11.4%	11.6%	-2.1%
COCC(C)N1CC(O)=C(c2nc(-c3ccc(Cl)cc3)cs2)C1=N (stereo not given)	-5.9%	-53.3*	-4.3%	?	1.6%

Screens deposited in PubChem by National Center for Advancing Translational Sciences (NCATS).
